Test results: PubChem BioAssay (Tox21)
Records with an inconclusive call do not appear. Active and inactive are the calls of the source. Unless noted, calls follow the shape of the dose curve; as a rule, active = well fitted curve in the direction sought with a large enough effect in the repeat runs; inconclusive = weak or mixed curves; inactive = no such curve, though single readings can be large; an effect the other way counts as inactive or inconclusive.

Assays:
[1] = qHTS assay for small molecule agonists of the p53 signaling pathway (AID 651631; calls by dose curve; also: nearly all actives have a fitted effect of over 15% in size)
How it was run: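 HCT-116 cells carrying a stable p53 response element–beta-lactamase reporter were plated, rested 5 h at 37 °C, then exposed to compound in DMSO for 16 h at 37 °C; reporter activity was read as FRET substrate fluorescence after 2 h at room temperature.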

[2] = qHTS assay for small molecules that induce genotoxicity in human embryonic kidney cells expressing luciferase-tagged ATAD5 (AID 651632); also: nearly all actives have a fitted effect of over 15% in size
How it was run: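 A rise in luciferase signal from ATAD5-tagged HEK293T cells marks genetic stress. Cells were exposed to compounds for 16 hr at 37C, 5% CO2, then luciferase was quantified after a 30 min room-temperature incubation with Amplite.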

[3] = qHTS assay for small molecule agonists of the p53 signaling pathway - cell viability (AID 651633; calls by dose curve; also: series mostly up to about 83 µM; nearly all actives have a fitted effect of over 30% in size)
How it was run: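 Viability counter-read: CellTiter-Glo luminescence (30 min, room temperature) in the same p53RE-bla plates. These plates had been exposed to compounds for 16 h at 37 C.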

[4] = qHTS assay for small molecules that induce genotoxicity in human embryonic kidney cells expressing luciferase-tagged ATAD5 - cell viability (AID 651634; calls by dose curve; also: nearly all actives have a fitted effect of over 25% in size)
How it was run: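 Cytotoxicity counter-readout: after 15.5 hr compound treatment at 37C, live-cell protease activity in ATAD5-luciferase HEK293T cells measured by CellTiter-Fluor fluorescence, 30 min development at 37C.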

[5] = qHTS assay for small molecule disruptors of the mitochondrial membrane potential - cell viability (AID 720634; calls by dose curve;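 also: human HepG2 liver cancer cells; series mostly up to about 83 µM; nearly all actives have a fitted effect of over 20% in size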)
How it was run: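 Cytotoxicity was quantified from ATP content by CellTiter-Glo luminescence in the same wells as the MMP dye read-out. HepG2 (2,000 cells/well) were plated overnight and exposed to compounds for 1 hr at 37 C.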

[6] = qHTS assay to test for compound auto fluorescence at 590 nm (red) in HepG2 cells (AID 720674)
How it was run: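 1 hr compound incubation on HepG2 cells, 37 C, 5% CO2; plate read ex 540 nm / em 590 nm; intensities reported as Rose Bengal sodium equivalents.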

[7] = qHTS assay to test for compound auto fluorescence at 535 nm (green) in HepG2 cells (AID 720675)
[8] = qHTS assay to test for compound auto fluorescence at 460 nm (blue) in HEK293 cells (AID 720678)
How it was run: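 HEK293 cells (2,000 per well, medium with 10% dialyzed FBS) attached for 4-5 hr at 37C, then received compound and stood overnight at 37C, 5% CO2. Blue fluorescence was read at Ex/Em 405/460 nm and expressed relative to triamterene.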

[9] = qHTS assay to test for compound auto fluorescence at 590 nm (red) in HEK293 cells (AID 720679)
How it was run: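 HEK293 cells (2,000/well, medium with 10% dialyzed FBS) attached for 4-5 hr at 37C, received 23 nL compound and were incubated overnight at 37C, 5% CO2. Red fluorescence was then read at 540/590nm Ex/Em, referenced to Rose Bengal sodium.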

[10] = qHTS assay to test for compound auto fluorescence at 535 nm (green) in HEK293 cells (AID 720680)
[11] = qHTS assay to test for compound auto fluorescence at 460 nm (blue) in HEK293 cell free culture (AID 720681)
How it was run: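 Blue fluorescence (Ex 405/Em 460 nm, triamterene-equivalent) was read immediately after pin transfer of compound or DMSO into medium (DMEM, 10% FBS) without cells.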

[12] = qHTS assay to test for compound auto fluorescence at 535 nm (green) in HEK293 cell free culture (AID 720682)
How it was run: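 Read-out: 485/535 nm fluorescence intensity, calibrated against fluorescein. Medium only (DMEM + 10% FBS, no cells); test compound or DMSO vehicle added by pintool before plate reading.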

[13] = qHTS assay to test for compound auto fluorescence at 590 nm (red) in HEK293 cell free culture (AID 720683)
How it was run: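 Red-channel autofluorescence of compounds in culture medium (DMEM, 10% FBS), no cells, measured at 540/590 nm. Rose Bengal sodium is the reference fluorophore for equivalence.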

[14] = qHTS assay to test for compound auto fluorescence at 590 nm (red) in HepG2 cell free culture (AID 720684)
How it was run: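 Cell-free; medium MEM + 10% FBS; compound or DMSO added by pintool; read Ex 540/Em 590 nm; Rose Bengal sodium as red reference fluorophore.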

[15] = qHTS assay to test for compound auto fluorescence at 460 nm (blue) in HepG2 cell free culture (AID 720685)
How it was run: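 Cell-free plates of MEM plus 10% FBS received 23 nL compound or DMSO vehicle; blue-channel (405/460 nm) intensity scored against triamterene as reference fluorophore.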

[16] = qHTS assay to test for compound auto fluorescence at 535 nm (green) in HepG2 cell free culture (AID 720686)
[17] = qHTS assay to test for compound auto fluorescence at 460 nm (blue) in HepG2 cells (AID 720687)
How it was run: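 Blue-channel autofluorescence (Ex/Em 405/460 nm, triamterene-equivalent) was measured after 1 hr compound exposure at 37 C, 5% CO2. Cells were HepG2, plated overnight at 37 C in MEM plus 10% FBS.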

[18] = molecular target: Glucocorticoid receptor (Homo sapiens) (UniProt P04150); experiment: qHTS assay to identify small molecule agonists of the glucocorticoid receptor (GR) signaling pathway (AID 720691; active = well fitted activation curve with a large enough effect in the signal ratio in the repeat runs, not every such curve was filed as active; the % refers to the signal ratio)
How it was run: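 Agonist-mode qHTS in HeLa cells stably expressing a glucocorticoid-response-element beta-lactamase reporter. Fluorescence intensity read with FRET substrate (2 h, room temperature) after 18 h compound treatment at 37 C.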

[19] = molecular target: Glucocorticoid receptor (Homo sapiens) (UniProt P04150); experiment: qHTS assay to identify small molecule antagonists of the glucocorticoid receptor (GR) signaling pathway (AID 720692; active = well fitted inhibition curve with a large enough effect in the signal ratio in the repeat runs, not every such curve was filed as active; the % refers to the signal ratio)
How it was run: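 Inhibition of dexamethasone-driven (5 nM final) beta-lactamase expression was measured in GRE-reporter HeLa cells over 18 h at 37C. Fluorescence was read after 2 h with the B/G FRET substrate at room temperature.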

[20] = qHTS assay for small molecule disruptors of the mitochondrial membrane potential (AID 720635)
How it was run: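 Mitochondrial membrane potential tracked with Mito-MPS dye, red aggregates (ex 540/em 590 nm) against green monomers (ex 490/em 535 nm). Compound treatment 1 hr at 37C, dye 30 min in HepG2.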
% is scaled to controls: 0 for no effect and ±100 for the full control effect.

Sequence of Glucocorticoid receptor (Homo sapiens) (P04150 whole entry, looked up): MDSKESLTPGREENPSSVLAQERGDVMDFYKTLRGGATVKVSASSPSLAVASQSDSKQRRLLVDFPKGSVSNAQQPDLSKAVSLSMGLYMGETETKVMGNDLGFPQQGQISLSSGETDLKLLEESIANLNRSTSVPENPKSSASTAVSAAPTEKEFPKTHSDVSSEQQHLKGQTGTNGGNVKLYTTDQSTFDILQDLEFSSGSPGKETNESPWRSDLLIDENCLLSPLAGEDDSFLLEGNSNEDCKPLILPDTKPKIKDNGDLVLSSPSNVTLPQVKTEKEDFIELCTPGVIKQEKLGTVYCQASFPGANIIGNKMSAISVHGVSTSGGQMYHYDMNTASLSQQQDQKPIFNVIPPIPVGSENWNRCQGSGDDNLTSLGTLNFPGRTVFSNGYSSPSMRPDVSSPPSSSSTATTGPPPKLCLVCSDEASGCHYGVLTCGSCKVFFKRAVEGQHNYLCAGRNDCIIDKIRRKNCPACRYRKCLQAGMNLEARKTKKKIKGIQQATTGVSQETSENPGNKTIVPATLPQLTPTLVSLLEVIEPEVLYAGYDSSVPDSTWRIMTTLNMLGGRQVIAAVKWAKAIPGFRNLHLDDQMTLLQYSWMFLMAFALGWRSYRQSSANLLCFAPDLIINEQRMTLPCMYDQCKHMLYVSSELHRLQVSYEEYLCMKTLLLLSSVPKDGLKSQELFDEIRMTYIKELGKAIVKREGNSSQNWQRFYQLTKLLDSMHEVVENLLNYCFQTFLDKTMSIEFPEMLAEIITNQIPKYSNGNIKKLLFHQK

CC1=CC(=O)CC(C)(C)C1=O
inactive: Potency [1] | Potency [2] | Potency [3] | Potency [4] | Potency [5] | outcome [6] | outcome [7] | outcome [8] | outcome [9] | outcome [10] | outcome [11] | outcome [12] | outcome [13] | outcome [14] | outcome [15] | outcome [16] | outcome [17] | Potency [18] | Potency [19]

CC(CNC1CCCCC1)OC(=O)c1ccccc1 (stereo not given)
inactive: Potency [1] | Potency [2] | Potency [3] | Potency [4] | Potency [5] | fluorescence, relative to Rose Bengal [6] -0.352% [at 18.6 µM] | fluorescence, % of fluorescein control [7] 0.0399% [at 18.6 µM] | fluorescence, % of triamterene [8] 0.0231% [at 18.6 µM] | fluorescence, % of fluorescent control [9] 0.178% [at 18.6 µM] | fluorescence, % of fluorescein [10] 0.0598% [at 18.6 µM] | fluorescence, % of fluorescent control [11] 0.0629% [at 18.6 µM] | activity change [12] 0.0004% [at 18.6 µM] | fluorescence, % of fluorescent control [13] -0.008% [at 18.6 µM] | fluorescence, % of Rose Bengal [14] 0.136% [at 18.6 µM] | fluorescence, % of fluorescent control [15] -0.0346% [at 18.6 µM] | fluorescence, % of fluorescein control [16] -0.0274% [at 18.6 µM] | fluorescence, % of fluorescent control [17] -0.124% [at 18.6 µM] | Potency [18] | Potency [19]

CC(C)OC(C)C
inactive: Potency [1] | Potency [2] | Potency [3] | Potency [4] | Potency [5] | outcome [6] | outcome [7] | outcome [8] | outcome [9] | outcome [10] | outcome [11] | outcome [12] | outcome [13] | outcome [14] | outcome [15] | outcome [16] | outcome [17] | Potency [18] | Potency [19]

Cc1cccc(C)c1NC(=O)CN1CCCCCC1
inactive: Potency [1] | Potency [2] | Potency [3] | Potency [4] | Potency [5] | outcome [6] | outcome [7] | outcome [8] | outcome [9] | outcome [10] | outcome [11] | outcome [12] | outcome [13] | outcome [14] | outcome [15] | outcome [16] | outcome [17] | Potency [18]

ICCc1ccccc1
inactive: Potency [1] | Potency [2] | Potency [3] | Potency [4] | Potency [5] | outcome [6] | outcome [7] | outcome [8] | outcome [9] | outcome [10] | outcome [11] | outcome [12] | outcome [13] | outcome [14] | outcome [15] | outcome [16] | outcome [17]

CC/C=C\CCOC(=O)C(C)C
inactive: Potency [1] | Potency [2] | Potency [3] | Potency [4] | Potency [5] | outcome [6] | outcome [7] | outcome [8] | outcome [9] | outcome [10] | outcome [11] | outcome [12] | outcome [13] | outcome [14] | outcome [15] | outcome [16] | outcome [17] | Potency [18]

CCc1nnc(NS(=O)(=O)c2ccc(N)cc2)s1
inactive: Potency [1] | Potency [2] | Potency [3] | Potency [4] | Potency [5] | outcome [6] | outcome [7] | outcome [8] | outcome [9] | outcome [10] | outcome [11] | outcome [12] | outcome [13] | outcome [14] | outcome [15] | outcome [16] | outcome [17]

Cc1ncc(CO)c(CN)c1O
inactive: Potency [1] | Potency [2] | Potency [3] | Potency [4] | Potency [5] | outcome [6] | outcome [7] | outcome [8] | outcome [9] | outcome [10] | outcome [11] | outcome [12] | outcome [13] | outcome [14] | outcome [15] | outcome [16] | outcome [17]

COc1cc(Cl)ccc1Cl
inactive: Potency [1] | Potency [2] | Potency [3] | Potency [4] | Potency [5] | outcome [6] | outcome [7] | outcome [8] | outcome [9] | outcome [10] | outcome [11] | outcome [12] | outcome [13] | outcome [14] | outcome [16] | outcome [17] | Potency [18] | Potency [19]

CCOC(=O)NCCC[Si](OCC)(OCC)OCC
inactive: Potency [1] | Potency [2] | Potency [3] | Potency [4] | Potency [5] | outcome [6] | outcome [7] | outcome [8] | outcome [9] | outcome [10] | outcome [11] | outcome [12] | outcome [13] | outcome [14] | outcome [15] | outcome [16] | outcome [17] | Potency [18]

NC(Cc1ccc(F)cc1)C(=O)O (stereo not given)
inactive: activation [1] -4.8% [at 8.3 µM] | activation [2] 3.53% [at 8.08 µM] | activity change, negative = cytotoxicity [3] 33% [at 8.08 µM] | activity, negative = cytotoxicity [4] 10.7% [at 8.08 µM] | activity change, negative = cytotoxicity [5] -3.31% [at 8.08 µM] | fluorescence, relative to Rose Bengal [6] 0.0373% [at 3.72 µM] | fluorescence, % of fluorescein control [7] -0.0482% [at 3.72 µM] | fluorescence, % of triamterene [8] -0.105% [at 3.72 µM] | fluorescence, % of fluorescent control [9] 0.0934% [at 3.72 µM] | fluorescence, % of fluorescent control [11] -0.189% [at 3.72 µM] | activity change [12] 0.0132% [at 3.72 µM] | fluorescence, % of fluorescent control [13] 0.0018% [at 3.72 µM] | fluorescence, % of Rose Bengal [14] -0.117% [at 3.72 µM] | fluorescence, % of fluorescent control [15] -0.0373% [at 3.72 µM] | fluorescence, % of fluorescein control [16] -0.0064% [at 3.72 µM] | fluorescence, % of fluorescent control [17] -0.0921% [at 3.72 µM] | activation [18] -7.29% [at 6.9 µM]

O=C1CCN(c2ccccc2)N1
inactive: Potency [1] | Potency [2] | Potency [3] | Potency [5] | Potency [20] | outcome [6] | outcome [7] | outcome [8] | outcome [9] | outcome [10] | outcome [11] | outcome [12] | outcome [13] | outcome [14] | outcome [16] | outcome [17] | Potency [18] | Potency [19]
